Test results taken from PubChem BioAssay AID1347423 (Functional Genomics Laboratory (NCATS/FGL), 2020).
Hit rate of the full screen: of about 52,000 sequences, about 210 (0.4%) were called active.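 Rule for the calls: active = gene whose silencing raises cell survival under the drug, median off-target-corrected z-score across its silencing RNAs 2 or more; inactive = the rest.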 Many of the other results were omitted from the sample, so actives are more common in it than they were.

Assay: Resistance to Poly (ADP-Ribose) Polymerase inhibitor: Gene Identification via Genome-wide siRNA Screen
Conditions: mouse BRCA2 R2336H ES cells, olaparib, CellTiter-Glo viability; hits give high values
How it was run: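 Mouse BRCA2 R2336H ES cells were reverse-transfected with siRNA (20 nM final), treated at 48 h with 500 nM olaparib, and read by CellTiter-Glo after 72 h. Scores: MAD-based z per siRNA, median per gene, seed off-target correction.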

Row | Sequence | z-score
1 | GCACAGUGGAUGCAAUCAGTT against Btbd1 | 0.346 (inactive)
2 | GGAAAAAUGGGAGUUUGAATT against 4932423M01Rik | -0.322 (inactive)
3 | CCCAGAACUAUUCAACACUTT against Sema4g | 1.4 (inactive)
4 | GGAAUUUUAUCAUUGGGACTT against 5031404N07 | -0.078 (inactive)
5 | GGAGAUGUGUGCUAUGUGGTT against Gzmb | -1.14 (inactive)
6 | GGGACAUACAUAUCCUCCUTT against 1300013D05Rik | 1.31 (inactive)
7 | GGAUAGUAACGGAAACUUGTT against Usp25 | 2.49 (inactive)
8 | GGUGCCUGACCAAAAAGGATT against A830094I09Rik | 2.67 (active)
9 | GGAGUGUUUGAGAAAUACCTT against BC027342 | -0.283 (inactive)
10 | GGUACUCGGUUAUCAUGAATT against Olfr1403 | 1.39 (inactive)
11 | CCUAAAUUCGGUUUGAAUCTT against Fath | 2.74 (active)
12 | GGAACAGUCUGAAAUACACTT against Usp18 | 0.039 (active)
13 | GCCCAUGAAUUUUUACUUATT against C330019G07Rik | 0.714 (inactive)
14 | GCGAACAGAAAAGACCAAUTT against Col4a5 | 1.11 (inactive)
15 | GGAAGAAAUAGAUGAGAAUTT against Tnmd | 0.737 (inactive)
16 | GGAUGUUAUAAGAUUGCGUTT against Rnf170 | -0.646 (inactive)
17 | GCAUCGUUACAGGACUUUATT against Enpp1 | -0.601 (inactive)
18 | GCAACUAGCCUGUUCUAUCTT against AI325941 | 1.68 (inactive)
19 | GCACCAUGUCAGGAAGUGUTT against B230315M08Rik | 3.45 (active)
20 | GGUACCGGAAAGGAAGUGUTT against Grm1 | -0.666 (inactive)
21 | GGAAAUAUGAUCCAUCCUGTT against Zfp282 | 1.65 (inactive)
22 | GGCGGUGAUCCAGGGUUUATT against Klc2 | -0.0337 (inactive)
23 | CGUGCAUGCAAAUUAUGUATT against 4933417O08Rik | -0.372 (inactive)
24 | GGUUUUCUUAAAAUAGGAGTT against Tat | 3.69 (active)
25 | GGUGAAGCUGAAACAACAUTT against BC020002 | 0.323 (inactive)
26 | GGAUGGUGACAUGAAAAUCTT against Ifng | -0.37 (inactive)
27 | GGUUGUUUAAACUCAGUUUTT against Slco4c1 | -1.83 (inactive)

Row | Sequence | z-score
28 | GGUCAUACACUUCUGCACATT against C330006K01Rik | 1.27 (inactive)
29 | CCCUAGAAUGGGAAUGUCATT against C030022K24Rik | 0.313 (inactive)
30 | GGACAUGACCAAAAGGCUGTT against 3110006P09Rik | 2.27 (active)
31 | CCAACUAUAACUCAGUCACTT against Ebf1 | 0.374 (inactive)
32 | GGACUUUUAUUUUGUUAGCTT against Pacsin2 | 3.01 (active)
33 | UAGCCAUCGCUCUUUCUUATT against Olfr594 | -0.973 (inactive)
34 | GGGUAGCUGGCGAAUCAAATT against Ptpro | 1.43 (inactive)
35 | GCAUCCUACGCAUUAAAUCTT against Olfr146 | -0.12 (inactive)
36 | GGACUGGUUCUUCAGUACCTT against Cradd | 2.24 (inactive)
37 | GGGACUGUAAUGUUGACACTT against Olfr560 | 0.851 (inactive)
38 | GGCCAAAGAGGAGGAAAACTT against D5Bwg0834e | -0.569 (inactive)
39 | GGAGCUAAGACAGUUUGGATT against BC022133 | -1.16 (inactive)
40 | GCAAGUUAUCCAGCACUCATT against Ylpm1 | -1.57 (inactive)
41 | GGAUGAUACUUCAUUACACTT against Ankrd12 | -0.613 (inactive)
42 | GGAGAUGAACAAGGACCUATT against Apoa1 | 1.02 (active)
43 | CCCUCCAAGAUAGAAGCGGTT against 2610021K21Rik | 0.124 (inactive)
44 | GGUGAUAGUCCACGAGGUUTT against Mbc2 | -1.31 (inactive)
45 | GGACAUCCAUUCAAGGCCUTT against Rtn3 | 1.05 (inactive)
46 | GGAAAGUUGUAUUUGAUGUTT against Nudt7 | 0.299 (inactive)
47 | GGGAAUCGGCCUGAAGAAATT against Arl6ip5 | -0.707 (inactive)
48 | GCUUACCUUGACCAACCUCTT against Chrng | 1.84 (active)
49 | CCUGCAGCUGUAAAACCUGTT against Mt4 | -0.909 (inactive)
50 | CCCAUACUAAAAUUGUUGATT against Adam29 | 2.32 (active)
51 | GGAACAUCAGGUGCAUGUGTT against Pkd1 | 1.9 (inactive)
52 | GGCUGUGAGAUAGAUCUAATT against E130112L23Rik | -0.595 (inactive)
53 | GCUCAUUCUUACCAAUCUCTT against 2210413P10Rik | -0.897 (inactive)
54 | GCAUAUGGUCCACUAAAAATT against Kcnj4 | 0.316 (inactive)

Row | Sequence | z-score
55 | GCUAGGAAGAGAGUGAUCUTT against Alg1 | -0.838 (inactive)
56 | GGCCAAAUCAUGGAUGCAGTT against Comt | -1.72 (inactive)
57 | CCUUAGUUAGAAAUGUUGATT against Xkh | 0.357 (inactive)
58 | CGUAAAACUCUUAGGCAUGTT against Npm1 | 2.54 (active)
59 | GCAUUCGGCUGAGAAGAUGTT against Foxb2 | -1.8 (inactive)
60 | GCUGUCCACUGCUUAAAUCTT against Isyna1 | 0.392 (inactive)
61 | GGUACAGGAAAAAAGAAGATT against Msl31 | -0.435 (inactive)
62 | GGAUCUUGAAGACCAAAAATT against 9030409G11Rik | -0.527 (inactive)
63 | CCGAAUGGAAUACCAAAUUTT against Cst8 | -0.186 (inactive)
64 | GGUGGUGUUUCAUAAGAUGTT against Rragc | 0.792 (inactive)
65 | GGAGACGUGUCUGAAAGACTT against Glp2r | -0.752 (inactive)
66 | GCACUUGGGUAAAAAACUCTT against Bcorl1 | 0.555 (inactive)
67 | GGCUAGCUAACUAUCUCUGTT against 9230105I15Rik | 0.89 (inactive)
68 | GGAGCUUCUAGAGAAGAUCTT against Leng5 | -2.29 (inactive)
69 | GGAGUGAAAUUUACUGGGUTT against Hdgfrp3 | 1.78 (inactive)
70 | GCUUAAAGAUCGAUCCCGCTT against Slc38a4 | 0.666 (inactive)
71 | GGAUGGUCAUAAGGAUCAATT against Gpr128 | 2.66 (active)
72 | GGUAUUCUCUAAGAAGGAGTT against Ccbl1 | -0.635 (inactive)
73 | CCCAGAGGUUCCCGUCAAUTT against Hmgb3 | 1.9 (active)
74 | CCAGUUGGAAAUAUGACGATT against 2510002A14Rik | 0.99 (inactive)
75 | GGGCUAUUAAAUGAUUUCATT against Pax1 | -0.101 (inactive)
76 | GGCAGUAGUGUUAACGGUGTT against Chrnb2 | 2.38 (active)
77 | CCAAGUAUUUCACAAACCGTT against Slc29a1 | 1.5 (inactive)
78 | CGAUGUACUGUCUCUUUUGTT against Ywhaz | 1.53 (inactive)
79 | GGAGAUGAAGAGGUUGGUUTT against Olig3 | -0.366 (inactive)
80 | GGUUUUUUACACAACAUGCTT against 1110067D22Rik | 0.0564 (inactive)
81 | GGAUUUCCUGGAAAAUUCCTT against Siat8a | 0.62 (inactive)

Row | Sequence | z-score
82 | GGCAGUGGCUUGGAUAAAUTT against 5730457F11Rik | 2.83 (active)
83 | GGAGAUAAAGUCUUAUCACTT against 9130017N09Rik | 0.803 (inactive)
84 | CCGUGCCAAUAGUUCUGCUTT against Dpp4 | 0.286 (inactive)
85 | GGAGAUGCCCAAUGUUUUCTT against Ehd1 | -0.27 (inactive)
86 | GCCUCAGAAAAACAUCUAUTT against BC008103 | 2.16 (inactive)
87 | GGAGGAGUUGCACCUCAUCTT against Pctk3 | 0.655 (inactive)
88 | GGUGGCAUGUCAUUGCUUCTT against Igf2 | 1.16 (inactive)
89 | GGACAUAAAAAUACGCCAGTT against Hsf1 | 3.22 (inactive)
90 | GGUAACUGAGAAAACCAGATT against Adam29 | 1.12 (active)
91 | GGCAUCCGUGUGUCUCUAGTT against 5730457F11Rik | -2.13 (active)
92 | CCAGUCCUACUUAGCAAAGTT against BC046404 | 1.34 (inactive)
93 | GGAUAACCUUAACUUCUGATT against 2810449C13Rik | 2.16 (inactive)
94 | GGAAUUUGACAAACUCAGCTT against Rcn3 | 0.337 (inactive)
95 | GGUCCACGGUUACUAAAAATT against Klrd1 | 2.45 (active)
96 | GCCCAAUAUACUCUAAGGGTT against Cdh20 | 0.338 (inactive)
97 | CGGCAGUGUUAAAACAUGATT against Fgfr2 | 0.114 (inactive)
98 | GGGUGUAUUCUGCUUUGUATT against 2600013N14Rik | -1.3 (inactive)
99 | GGACUUAGACAUCCACCUCTT against 1700034O15Rik | -0.799 (inactive)
100 | GUUGAGGAUAACAUUGAACTT against MGC102419 | -0.623 (inactive)
101 | GGUGACAAUAAAAUGGUGATT against Fabp1 | 0.496 (inactive)
102 | CCAUCAAGAGGUAUAAUCUTT against A930017E24Rik | -2.24 (inactive)
103 | CUCUCGAACAAUCAACCACTT against Olfr315 | -0.314 (inactive)
104 | CACGGGCAUCCUUGACUCCTT against Mbp | 0.994 (inactive)
105 | GCGAUUUUACGGAUCCGGUTT against Olfr1420 | -0.612 (inactive)
